Hit rate of the full screen: of about 2,500 compounds, about 1,100 (44%) were called active.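 Rule for the calls: active = inhibition above 50% at 4 µM in the single-point screen; inactive = inhibition of 50% or less.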 The set was probably picked from earlier hits. Some of the results follow.
Assay: blockers of TNF-a NF-kB luciferase induction – cell-based, HEK293T NF-kB-Luc, luminescence, selectivity assay for NOD1/NOD2 signaling inhibitor project, primary screen (AID 1852)
Settings: TNF-a induced, 14 h, at 4 µM, stronger effect = higher value

inhibition, inactive:
O=S(=O)(c1ccc(Cl)cc1)c1snnc1-c1ccccc1 44.1%
O=C(CCl)Nc1ccccc1C(=O)NCc1ccccc1 -4%
Cc1ccc(NC2=C(Cl)C(=O)c3ccccc3C2=O)cc1 -26.5%
O=C(CCl)NC(Cc1ccccc1)c1ccccc1 (configuration not stated) 21.3%
Cc1ccc(NCC(=O)N/N=C\c2ccc([N+](=O)[O-])o2)cc1 35.7%
Cc1cccc(NC(=O)CCNC(=O)c2ccc(Br)cc2)c1C -6.4%
Cc1ccccc1CN(CC(=O)Nc1cccc([N+](=O)[O-])c1)S(=O)(=O)c1ccc(Cl)cc1 -15.8%
CCn1cc([N+](=O)[O-])c(C(=O)N2N=C(c3ccc4ccccc4c3)CC2c2cc(Br)ccc2O)n1 (configuration not stated) -56.7%
COCCN(CC(=O)NC1CCCCC1)C(=O)/C=C/C(=O)c1ccc(OC)cc1O 22.3%
CC(C)c1nc(SCC(=O)Nc2nc3c(s2)CCCC3)c2ccccc2n1 -69.4%
CC(=O)Nc1nnc(S(=O)(=O)N2CCN(c3ccc(Cl)cc3[N+](=O)[O-])CC2)s1 -2.9%
Nc1ccc(C(=O)OCC(=O)N2CCc3ccccc3C2)cc1[N+](=O)[O-] 31.9%
CCc1cccc(NC(=O)C2CCCN(S(=O)(=O)c3cccs3)C2)c1 (configuration not stated) 18.2%
CC1CCCN(c2ncnc3c2cnn3-c2ccc(Cl)cc2)C1 (configuration not stated) 45.4%
Cc1ccc(CNc2ncnc(N)c2[N+](=O)[O-])cc1 36.2%
COc1ccc(NC(=O)c2cc(N3C(=O)C4C5CCC(C5)C4C3=O)ccc2Cl)c(OC)c1 (configuration not stated) 30.6%
O=C(COc1nsnc1N1CCOCC1)Nc1ccc(Br)cc1 4.1%
CC(C)(C)c1ccc(-c2noc(CCC(=O)NCc3ccco3)n2)cc1 44.3%
O=C(Nc1sc2c(c1C(=O)O)CCCC2)c1ccc(Cl)cc1 29.8%
CN(C)/C=C/C(=O)c1ccc2noc(-c3ccccc3)c2c1 30.4%
Cc1oc2c(C)c3oc(=O)c(CCC(=O)O)c(C)c3cc2c1-c1ccccc1 47%
Nc1[nH]nc2ncc3cc4ccccc4nc3c12 36.8%
COc1cccc(OCc2cc(C(=O)NCc3cnc4ccccn34)no2)c1 4.4%
COc1cccc(C(C)NC(=O)Nc2ccccc2Cl)c1 (configuration not stated) 37.3%
O=C(Nc1ccc2nn(-c3ccccc3)nc2c1)c1ccc2c(c1)OCCO2 31.9%
Nc1nc(CCl)nc(Nc2ccc3ccccc3c2)n1 -13.4%
Cc1nc(CN(C)C(=O)c2cc(COc3ccc4ncccc4c3)on2)cs1 27.2%
CC(C)C[C@H](NC(=O)c1nc[nH]c1C(=O)N(C)Cc1ccccc1)C(=O)OC(C)(C)C 26.1%
C/C(=N\NC(=O)c1cc(Br)ccc1O)c1ccccn1 25.1%
O=[N+]([O-])c1ccc(Oc2cccc(F)c2)c2ccncc12 42.3%
O=C1N(Cc2cccc(Cl)c2)C[C@@H]2C[C@@H](c3cccn3-c3cccnc3)N3CCC[C@@]123 4.8%
O=C(CN1C(=O)c2cccnc2Oc2ccc(Cl)cc21)NCCCc1ccccc1 12%
O=C(CCc1nnc(-c2ccc(-c3ccccc3)cc2)o1)N1CCCCC1 -6.8%
Brc1ccccc1OCCCCn1cnc2ccccc21 -10.4%
O=C(N/N=C/c1cccs1)c1n[nH]c2c1CCCC2 1.7%
Cn1nccc1C(=O)NC1CCCc2c1cnn2-c1ccc(F)cc1F (configuration not stated) 39.9%
CN1/C(=C/c2cc[n+](C)c3ccccc23)C=Cc2ccccc21 47.9%
O=C(Nc1ccc(Oc2cccnc2)cc1)C1CCN(Cc2cc(Cl)ccc2O)CC1 47.8%
CCOC(=O)c1sc2ccccc2c1OC(=O)c1ccc(C)cc1 17.4%
CCc1ccc(S(=O)(=O)/N=C2\C=C(Nc3ccc(C(=O)O)cc3)C(=O)c3ccccc32)cc1 49.3%
COc1c(C)cc(C(=O)C2CCCN(C(=O)CCc3scnc3C)C2)cc1C (configuration not stated) 27.3%
O=S(=O)(Nc1nc2ccccc2[nH]1)c1ccccc1 34.8%
Cc1cc(C(=O)COc2cccnc2[N+](=O)[O-])c(C)n1Cc1cccs1 38.6%
Nc1ccc(S(=O)(=O)Nc2nccc(/C=C/c3cccc(Br)c3)n2)cc1 36.8%
Cc1cc(C=O)c(C)n1-c1ccc(N2CCCCC2)c([N+](=O)[O-])c1 47.6%
S=C(N/N=C/c1ccc2ncccc2c1)Nc1cccnc1 29.3%

inhibition, active:
CCN1/C(=C/c2cc[n+](C)cc2)C=Cc2cc(C)ccc21 66%
O=C(Sc1cccc2cccnc12)c1ccccc1Br 105%
COc1ccc(-c2cc(N)n(S(=O)(=O)c3c(F)c(F)c(F)c(F)c3F)n2)cc1OC 83.8%
Cc1ccc(NC(=O)CSc2ncnc3ccccc23)cc1S(=O)(=O)N1CCCCC1 57.7%
COc1ccc2c(C(=O)CCl)c[nH]c2c1 66.7%
O=C(Oc1c(-c2ccccc2)c(=O)n2c3c(cccc13)CC2)c1ccc(Cl)cc1 90.1%
O=C(Nc1nnc(-c2ccc3c(c2)OCCO3)o1)c1ccc(Cc2ccccc2)cc1 105%
CSc1nnc(NC(=O)c2nc(S(=O)(=O)Cc3ccc(C)cc3)ncc2Cl)s1 98.9%
O=C(Nc1ccc(S(=O)(=O)N2CCCCC2)cc1)c1ccc(CN2CCOCC2)cc1 73.2%
O=[N+]([O-])c1ccc(O)c(/C=N/Nc2ccc(Cl)nn2)c1 70.3%
N=C1SC(c2ccccc2)C(=O)N1c1ncc(Cc2ccccc2)s1 (configuration not stated) 107%
COc1ccc2cc3c(N)nn(C(=O)c4ccccc4Cl)c3nc2c1 94.3%
O=C(NC(=S)N1CCN(Cc2ccc3c(c2)OCO3)CC1)c1cccc(Br)c1 76.1%
COc1ccccc1-c1cc(C(F)(F)F)nc(S(C)(=O)=O)n1 68.8%
CN(C)Cc1c(C(=O)N/N=C/c2cccc(OCc3c(F)cccc3Cl)c2)nnn1-c1nonc1N 74%
CCc1ccc(NC(=O)C2CCN(S(=O)(=O)c3ccc4c(c3)CC(C)N4C(C)=O)CC2)cc1 (configuration not stated) 70%
CCN1/C(=C/C=C/C=C/C=C/c2sc3ccccc3[n+]2CC)Sc2ccccc21 62.2%
CC(/C=C1\SC(=O)N(CCCC(=O)O)C1=O)=C\c1ccccc1 79.5%
COc1ccc(NC(=O)/C(Cl)=C(/Cl)S(=O)Cc2ccc(Cl)cc2)cn1 (configuration not stated) 89%
CCc1oc2ccccc2c1C(=O)c1cc(Br)c(O)c(Br)c1 71.9%
O=S(=O)(Nc1ccc(O)c2ccccc12)c1ccc(Br)cc1 101%
CCCCCCCCn1c2c(c(=N)c3ccccc31)CCC2 74.7%
O=C(Nc1ccc(N2CCN(C(=O)c3ccccc3)CC2)c(Cl)c1)c1ccc(Br)o1 67.5%
CC[n+]1ccc(/C=C/c2ccc(N(C)C)cc2)c2ccccc21 62.5%
COc1ccc(Br)cc1/C=C/c1ccc2cccc(O)c2n1 52.6%
Oc1c(I)cc(Cl)c2cccnc12 104%
Cc1ccc(C(=O)NC2CCCc3c2cnn3-c2ccc(F)cc2F)cn1 (configuration not stated) 71.6%
O=C(c1cc(COc2cccc3cnccc23)on1)N1CCC(c2ccccc2Cl)C1 (configuration not stated) 72.7%
O=[N+]([O-])c1ccc(O)c(-c2cc(C(F)(F)F)nc(-c3ccccc3)n2)c1 93.6%
Cc1ccc(S(=O)(=O)Nc2ccccc2C(=O)Nc2nc(-c3ccc(F)cc3)cs2)cc1 79.9%
O=C1CSc2ccc(C(=O)Nc3cccc(S(=O)(=O)Nc4ccc(Br)cc4)c3)cc2N1 63.4%
CC(C)c1ccc(/C=C(\c2nc3ccccc3[nH]2)S(=O)(=O)c2ccccc2)cc1 107%
C=CCn1c(Oc2ccccc2F)nc2c1c(=O)n(C)c(=O)n2C 78.4%
COc1ccc(N=C2NC(=O)/C(=C/c3ccc(O)c(OC)c3)S2)cc1 70.8%
Cc1ccc(S(=O)(=O)/N=C2/C=C(Sc3ncn[nH]3)C(=O)c3ccccc32)c(C)c1 100%
Fc1ccc(NC(=S)Nc2nccs2)cc1 73.6%
COc1cc(OC)c(OC)cc1/C=C/C(=O)c1ccc(NS(=O)(=O)c2ccc(C)cc2)cc1 70.3%
COc1nc(Nc2nc3ccccc3c(=O)[nH]2)nc2ccc(C)cc12 67.4%
C=C1C(=O)[C@@]23[C@H](O)C[C@@H]4C(C)(C)CC[C@H](O)[C@@]4(C)[C@@H]2CC[C@@H]1[C@H]3O 68.9%
Cc1nn(-c2cc(C(F)(F)F)ccc2Cl)c2nc(C(Cl)(Cl)Cl)[nH]c(=O)c12 71.3%
CN(C)c1ccc(C(=O)Nc2nnc(-c3ccc(Cl)cc3)o2)cc1 106%
COc1ccc(-c2nc(NC(C)=O)sc2-c2ccccc2)cc1 58.1%
COc1cccc(N=Nc2ccc(O)c3ncccc23)c1 61%
Cc1ccc(C(=O)NC(C#N)=C(Cl)Cl)cc1 94.7%
O=C(CCl)N(c1ccccc1)c1c[nH]c2ccccc12 103%
COc1cccc(-c2nnc3n2N=C(C(C)(C)C)CS3)c1 96.3%
